Assay results from the supplement of paper PMC10849652.
About 7,900 targets were measured; listed, in parts, are those with a hit and a random draw of the rest. About 0.6% of all pairs of compound and target were hits. A number with no mark means an inactive call.

Key:
Test in all cases: log2 fold change, soluble protein after heating vs DMSO (PISA); higher = thermal stabilisation; K562 cells, 10 uM, 30 min; active = over 0.2 and 3.5 SD of the protein, either way, in both replicates (recomputed)
[1] = compound: CC1=C(C=C(C=C1)NC(=O)C2=CC(=CC=C2)C(C)(C)C#N)NC3=CC4=C(C=C3)N=CN(C4=O)C
In short: (§1)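 K562 cells at 2×10^6 cells/mL were treated for 30 min with 10 μM compound, and aliquots were heated for 3 min over 48°C-58°C before pooling. Extraction used PBS with 0.5% NP-40 at 4°C, and soluble protein was the supernatant after 21,000xg for 90 min, measured by TMTpro 16plex LC-MS/MS with channel sums equalised. Thermal stability values, relative to control samples and from duplicates, are log2 fold changes.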

[2] = compound: CC1=C(C=C(C=C1)NC(=O)C2=CC(=CC=C2)N(C)C)NC(=O)C3=CC=C(C=C3)O
In short: as §1

[3] = compound: CC1=CC=C(C=C1)SC2=C3C=C(SC3=CN=C2)C(=O)N
In short: as §1

[4] = compound: CC1=NC(=CC=C1)C2=C(N=C(N2)C(C)(C)C)C3=CC4=NC=CN=C4C=C3
In short: as §1

Nexturastat A = compound: CCCCN(Cc1ccc(C(=O)NO)cc1)C(=O)Nc1ccccc1 [Nexturastat A]
In short: as §1

vemurafenib = compound: CCCS(=O)(=O)Nc1ccc(F)c(C(=O)c2c[nH]c3ncc(-c4ccc(Cl)cc4)cc23)c1F [vemurafenib]
In short: as §1

[5] = compound: CCCS(=O)(=O)Nc1ccc(F)c(C(=O)c2c[nH]c3ncc(Cl)cc23)c1F
In short: as §1

[6] = compound: CCCc1cc(C)[nH]c(=O)c1CNC(=O)c1cc(-c2ccnc(N3CCN(C)CC3)c2)cc2c1cnn2C(C)C
In short: as §1

givinostat = compound: CCN(CC)Cc1ccc2cc(COC(=O)Nc3ccc(C(=O)NO)cc3)ccc2c1 [givinostat]
In short: as §1

barasertib = compound: CCN(CCCOc1ccc2c(Nc3cc(CC(=O)Nc4cccc(F)c4)[nH]n3)ncnc2c1)CCOP(=O)(O)O [barasertib]
In short: as §1

[7] = compound: CC[C@@H]1C(=O)N(C)c2cnc(Nc3ccc(C(=O)NC4CCN(C)CC4)cc3OC)nc2N1C1CCCC1
In short: as §1

volasertib = compound: CC[C@@H]1C(=O)N(C)c2cnc(Nc3ccc(C(=O)N[C@H]4CC[C@H](N5CCN(CC6CC6)CC5)CC4)cc3OC)nc2N1C(C)C [volasertib]
In short: as §1

[8] = compound: CC[C@H](C)N1C=C(C2=C(C=C(C=C21)C3=CN=C(C=C3)N4CCNCC4)C(=O)NCC5=C(C=C(NC5=O)C)C)C
In short: as §1

epoxomicin = compound: CC[C@H](C)[C@@H](C(=O)N[C@@H]([C@@H](C)O)C(=O)N[C@@H](CC(C)C)C(=O)[C@]1(CO1)C)NC(=O)[C@H]([C@@H](C)CC)N(C)C(=O)C [epoxomicin]
In short: as §1

[9] = compound: CCn1c(C(=O)N(C2CC2)C2CC2)cc2c3c(ncn3C)c(Nc3cc(C)n(C)n3)nc21
In short: as §1

[10] = compound: CCn1cc(-c2ccnc3[nH]c(-c4cccc(CN(C)C)c4)cc23)c(-c2ccc(NC(=O)N(C)C)cc2)n1
In short: as §1

[11] = compound: CN(C)CC(=O)Nc1ccc2[nH]c(=O)c3ccccc3c2c1
In short: as §1

rosiglitazone = compound: CN(CCOC1=CC=C(C=C1)C[C@H]2C(=O)NC(=O)S2)C3=CC=CC=N3 (racemic) [rosiglitazone]
In short: as §1

[12] = compound: CN1C2=C(C3=C1C(=O)N(N=C3)CC4=CC(=CC=C4)N)SC(=C2)S(=O)C
In short: as §1

[13] = compound: CN1CCC(CNc2ccc3ncc(-c4cccc(OC(F)(F)F)c4)n3n2)CC1
In short: as §1

UniProt Q969G3, sequence (Q969G3 whole entry, looked up): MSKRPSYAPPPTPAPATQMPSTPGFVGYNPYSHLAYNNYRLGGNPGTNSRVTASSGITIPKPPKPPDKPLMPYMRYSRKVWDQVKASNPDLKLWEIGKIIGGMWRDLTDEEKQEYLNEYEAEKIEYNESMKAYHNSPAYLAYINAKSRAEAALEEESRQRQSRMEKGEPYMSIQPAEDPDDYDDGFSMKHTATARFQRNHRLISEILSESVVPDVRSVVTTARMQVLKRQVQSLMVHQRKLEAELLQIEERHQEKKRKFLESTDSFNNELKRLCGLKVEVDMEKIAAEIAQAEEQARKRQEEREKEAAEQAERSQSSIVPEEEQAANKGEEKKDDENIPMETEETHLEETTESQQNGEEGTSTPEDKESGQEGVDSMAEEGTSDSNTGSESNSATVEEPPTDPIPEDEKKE
UniProt O14776, sequence (O14776 whole entry, looked up): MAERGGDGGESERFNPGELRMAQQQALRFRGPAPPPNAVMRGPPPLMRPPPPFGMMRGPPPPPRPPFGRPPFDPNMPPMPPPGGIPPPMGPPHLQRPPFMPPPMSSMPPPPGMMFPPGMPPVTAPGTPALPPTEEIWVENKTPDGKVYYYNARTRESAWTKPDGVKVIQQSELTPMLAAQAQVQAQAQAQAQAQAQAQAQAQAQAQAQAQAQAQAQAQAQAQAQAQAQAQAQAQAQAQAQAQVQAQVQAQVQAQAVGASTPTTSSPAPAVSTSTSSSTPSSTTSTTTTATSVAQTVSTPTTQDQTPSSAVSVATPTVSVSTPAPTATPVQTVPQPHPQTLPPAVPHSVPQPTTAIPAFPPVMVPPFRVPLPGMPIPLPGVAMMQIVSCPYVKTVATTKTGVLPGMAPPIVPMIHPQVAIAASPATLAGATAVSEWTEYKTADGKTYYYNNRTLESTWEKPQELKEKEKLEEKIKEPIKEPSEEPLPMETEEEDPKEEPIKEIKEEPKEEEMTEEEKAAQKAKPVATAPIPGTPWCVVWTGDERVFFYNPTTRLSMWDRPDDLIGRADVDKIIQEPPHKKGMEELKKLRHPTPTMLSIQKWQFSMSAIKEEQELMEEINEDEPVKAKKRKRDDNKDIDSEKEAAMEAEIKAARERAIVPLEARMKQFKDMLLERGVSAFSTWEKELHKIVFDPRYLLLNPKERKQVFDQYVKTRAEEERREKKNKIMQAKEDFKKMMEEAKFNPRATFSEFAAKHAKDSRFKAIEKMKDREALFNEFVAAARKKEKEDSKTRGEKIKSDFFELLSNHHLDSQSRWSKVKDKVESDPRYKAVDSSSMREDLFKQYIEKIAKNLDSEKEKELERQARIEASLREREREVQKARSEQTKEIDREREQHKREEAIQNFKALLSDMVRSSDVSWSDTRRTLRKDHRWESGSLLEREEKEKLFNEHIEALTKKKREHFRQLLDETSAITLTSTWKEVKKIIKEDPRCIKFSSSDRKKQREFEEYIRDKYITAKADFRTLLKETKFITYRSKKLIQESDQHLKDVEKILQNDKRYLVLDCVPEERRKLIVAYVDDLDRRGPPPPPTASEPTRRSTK
UniProt Q92609, sequence (Q92609 whole entry, looked up): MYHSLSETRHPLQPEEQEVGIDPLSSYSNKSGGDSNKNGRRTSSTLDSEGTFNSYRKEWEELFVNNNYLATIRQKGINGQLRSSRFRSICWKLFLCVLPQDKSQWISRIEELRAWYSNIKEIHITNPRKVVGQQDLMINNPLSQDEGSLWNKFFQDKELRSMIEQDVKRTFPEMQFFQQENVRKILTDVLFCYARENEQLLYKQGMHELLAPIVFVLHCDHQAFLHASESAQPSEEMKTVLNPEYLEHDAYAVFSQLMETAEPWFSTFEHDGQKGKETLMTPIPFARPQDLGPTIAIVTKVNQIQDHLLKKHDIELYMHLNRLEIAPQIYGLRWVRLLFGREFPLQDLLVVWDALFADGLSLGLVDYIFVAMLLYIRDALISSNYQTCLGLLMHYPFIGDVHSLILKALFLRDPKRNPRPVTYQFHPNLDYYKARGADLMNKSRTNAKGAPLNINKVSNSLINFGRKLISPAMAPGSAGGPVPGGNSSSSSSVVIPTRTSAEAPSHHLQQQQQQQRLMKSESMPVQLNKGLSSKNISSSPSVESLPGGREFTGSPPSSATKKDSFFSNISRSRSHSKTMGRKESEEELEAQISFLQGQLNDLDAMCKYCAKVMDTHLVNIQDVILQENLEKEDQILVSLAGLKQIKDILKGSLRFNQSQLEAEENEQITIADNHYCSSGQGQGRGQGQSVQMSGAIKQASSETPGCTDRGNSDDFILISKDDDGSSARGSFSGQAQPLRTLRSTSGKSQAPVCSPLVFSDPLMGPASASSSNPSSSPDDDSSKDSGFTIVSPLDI
UniProt Q05519, sequence (Q05519 whole entry, looked up): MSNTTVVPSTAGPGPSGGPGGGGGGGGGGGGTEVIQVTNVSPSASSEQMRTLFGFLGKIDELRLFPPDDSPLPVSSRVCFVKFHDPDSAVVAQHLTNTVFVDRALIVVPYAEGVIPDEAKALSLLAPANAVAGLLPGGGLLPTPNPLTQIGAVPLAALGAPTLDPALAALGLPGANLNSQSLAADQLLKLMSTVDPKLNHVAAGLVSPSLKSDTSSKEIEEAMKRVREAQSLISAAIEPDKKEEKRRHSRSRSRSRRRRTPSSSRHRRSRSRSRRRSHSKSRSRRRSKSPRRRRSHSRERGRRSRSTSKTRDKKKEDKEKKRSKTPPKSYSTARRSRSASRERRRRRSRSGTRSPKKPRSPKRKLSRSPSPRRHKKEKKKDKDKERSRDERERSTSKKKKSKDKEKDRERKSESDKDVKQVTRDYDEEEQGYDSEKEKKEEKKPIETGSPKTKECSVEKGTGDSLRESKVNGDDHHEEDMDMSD
UniProt Q9H2G2, sequence (Q9H2G2 whole entry, looked up): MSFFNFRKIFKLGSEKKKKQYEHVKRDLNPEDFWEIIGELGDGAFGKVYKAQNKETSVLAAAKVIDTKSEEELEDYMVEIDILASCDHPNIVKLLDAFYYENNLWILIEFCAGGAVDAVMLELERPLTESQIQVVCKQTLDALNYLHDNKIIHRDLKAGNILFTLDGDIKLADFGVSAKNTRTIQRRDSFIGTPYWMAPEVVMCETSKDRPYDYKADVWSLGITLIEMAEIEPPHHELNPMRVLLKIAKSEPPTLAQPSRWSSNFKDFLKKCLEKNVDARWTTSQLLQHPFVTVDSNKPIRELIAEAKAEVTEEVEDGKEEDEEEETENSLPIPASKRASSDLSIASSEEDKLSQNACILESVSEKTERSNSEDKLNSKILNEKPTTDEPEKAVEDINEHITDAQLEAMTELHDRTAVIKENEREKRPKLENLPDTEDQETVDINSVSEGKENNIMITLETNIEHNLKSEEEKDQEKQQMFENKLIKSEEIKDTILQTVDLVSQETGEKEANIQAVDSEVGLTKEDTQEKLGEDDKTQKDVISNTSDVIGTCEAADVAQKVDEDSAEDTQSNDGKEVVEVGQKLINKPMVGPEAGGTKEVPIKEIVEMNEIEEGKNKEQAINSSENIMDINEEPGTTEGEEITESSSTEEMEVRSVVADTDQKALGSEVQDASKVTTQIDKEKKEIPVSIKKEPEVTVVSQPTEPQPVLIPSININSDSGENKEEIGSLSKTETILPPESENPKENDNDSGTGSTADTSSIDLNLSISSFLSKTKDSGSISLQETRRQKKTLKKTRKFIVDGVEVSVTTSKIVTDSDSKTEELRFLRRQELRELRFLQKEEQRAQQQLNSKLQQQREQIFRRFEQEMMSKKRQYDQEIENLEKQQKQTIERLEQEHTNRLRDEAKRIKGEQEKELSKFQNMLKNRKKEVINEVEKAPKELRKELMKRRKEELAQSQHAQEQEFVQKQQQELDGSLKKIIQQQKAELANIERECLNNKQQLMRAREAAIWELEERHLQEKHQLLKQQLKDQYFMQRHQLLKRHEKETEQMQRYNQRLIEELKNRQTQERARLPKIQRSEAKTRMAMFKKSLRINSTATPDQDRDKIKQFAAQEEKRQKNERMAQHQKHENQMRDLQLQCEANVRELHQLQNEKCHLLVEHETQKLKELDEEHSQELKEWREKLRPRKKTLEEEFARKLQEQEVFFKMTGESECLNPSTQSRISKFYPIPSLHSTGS
UniProt O60749, sequence (O60749 whole entry, looked up): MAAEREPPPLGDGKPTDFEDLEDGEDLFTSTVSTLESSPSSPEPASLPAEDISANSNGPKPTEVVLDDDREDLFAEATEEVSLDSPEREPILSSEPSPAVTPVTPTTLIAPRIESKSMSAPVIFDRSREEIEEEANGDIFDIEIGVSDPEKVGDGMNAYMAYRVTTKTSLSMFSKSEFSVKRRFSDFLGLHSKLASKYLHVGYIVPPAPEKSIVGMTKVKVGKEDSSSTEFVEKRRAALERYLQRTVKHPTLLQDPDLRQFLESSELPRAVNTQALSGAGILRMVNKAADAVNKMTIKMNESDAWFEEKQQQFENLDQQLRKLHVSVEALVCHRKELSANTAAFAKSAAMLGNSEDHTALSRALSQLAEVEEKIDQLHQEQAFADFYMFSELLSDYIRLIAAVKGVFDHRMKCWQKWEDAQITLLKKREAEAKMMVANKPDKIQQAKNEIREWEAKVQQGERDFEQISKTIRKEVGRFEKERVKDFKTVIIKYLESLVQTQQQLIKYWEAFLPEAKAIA
UniProt Q9H5Q4, sequence (Q9H5Q4 whole entry, looked up): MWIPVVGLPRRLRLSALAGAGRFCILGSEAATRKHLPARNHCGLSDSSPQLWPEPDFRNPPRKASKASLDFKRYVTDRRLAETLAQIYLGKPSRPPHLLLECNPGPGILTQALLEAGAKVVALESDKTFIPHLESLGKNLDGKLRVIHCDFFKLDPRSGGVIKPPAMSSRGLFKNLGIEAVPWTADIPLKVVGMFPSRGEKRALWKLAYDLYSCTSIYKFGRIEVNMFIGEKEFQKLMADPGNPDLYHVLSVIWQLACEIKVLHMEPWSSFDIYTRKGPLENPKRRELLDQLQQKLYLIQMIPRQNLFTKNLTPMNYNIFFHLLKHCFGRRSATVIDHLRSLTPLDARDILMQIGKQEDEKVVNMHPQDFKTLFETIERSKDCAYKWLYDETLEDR

Target | log2 fold change [1] | log2 fold change [2] | log2 fold change [3] | log2 fold change [4] | log2 fold change (Nexturastat A) | log2 fold change (vemurafenib) | log2 fold change [5] | log2 fold change [6] | log2 fold change (givinostat) | log2 fold change (barasertib) | log2 fold change [7] | log2 fold change (volasertib) | log2 fold change [8] | log2 fold change (epoxomicin) | log2 fold change [9] | log2 fold change [10] | log2 fold change [11] | log2 fold change (rosiglitazone) | log2 fold change [12] | log2 fold change [13]
SPAST (UniProt Q9UBP0) | -0.032 | -0.05 | 0.049 | 0.029 | -0.047 | 0.068 | 0.021 | 0.062 | 0.074 | 0.045 | -0.128 | -0.242 | 0.107 | 0.021 | -0.077 | 0.035 | 0.079 | 0.048 | -0.046 | -0.043
SLC9A6 isoform 2 (UniProt Q92581) | -0.035 | 0.024 | -0.002 | -0.012 | -0.061 | 0.024 | 0 | -0.063 | -0.01 | 0.018 | 0.047 | -0.081 | 0.009 | -0.013 | -0.003 | -0.003 | -0.026 | -0.013 | -0.039 | -0.071
SNX2 (UniProt O60749) | 0.009 | -0.022 | 0.02 | 0.012 | 0.021 | 0.013 | 0.052 | -0.036 | 0.073 | 0.037 | -0.129 | -0.053 | 0.093 | 0.026 | -0.102 | -0.08 | 0.005 | 0.054 | -0.003 | -0.332 (active)
TBC1D5 isoform 2 (UniProt Q92609) | -0.051 | -0.048 | -0.013 | 0.018 | 0.01 | 0.048 | 0.112 | -0.033 | 0.049 | 0.022 | -0.397 (active) | -0.854 (active) | 0.113 | 0.069 | -0.076 | -0.016 | 0.039 | 0.022 | 0.021 | -0.375 (active)
TFB2M (UniProt Q9H5Q4) | -0.017 | 0 | 0.008 | 0.086 | -0.077 | 0.035 | 0.073 | -0.058 | 0.017 | 0.048 | -0.096 | -0.326 (active) | 0.049 | 0.071 | 0 | -0.002 | 0.031 | 0.042 | -0.049 | -0.179
SPG11 (UniProt Q96JI7) | -0.384 | 0.068 | -0.063 | -0.182 | 0.359 | -0.415 | -0.008 | -1.21 | 0.023 | 0.029 | 0.155 | -0.294 | 0.017 | -0.085 | 0.019 | 0.141 | -0.216 | -0.045 | 0.367 | -1.24 (active)
SNRNP27 (UniProt Q8WVK2) | -0.015 | -0.006 | -0.008 | 0.007 | -0.02 | -0.031 | -0.021 | -0.361 | -0.032 | -0.039 | 0.029 | 0.014 | -0.08 | 0.01 | 0.051 | 0.038 | 0.005 | -0.027 | 0.051 | -0.032
TCERG1 (UniProt O14776) | 0.061 | -0.147 | 0.08 | 0.077 | -0.144 | 0.118 | 0.135 | -0.006 | 0.146 | 0.107 | -0.145 | -0.445 (active) | 0.133 | 0.116 | -0.076 | -0.032 | 0.135 | 0.071 | -0.038 | -0.136
SLK isoform 2 (UniProt Q9H2G2) | -0.078 | -0.07 | 0.051 | 0.02 | -0.007 | 0.03 | 0.092 | 0.026 | 0 | 0.047 | -0.095 | -0.161 | 0.05 | 0.052 | -0.002 | -0.271 (active) | -0.016 | 0.041 | -0.022 | -0.152
TBC1D10B (UniProt Q4KMP7) | -0.019 | 0.015 | 0.025 | 0 | -0.051 | 0.004 | 0.048 | 0.014 | 0.018 | 0.01 | -0.108 | -0.114 | 0.025 | 0.019 | 0.022 | 0.004 | -0.005 | 0.015 | -0.053 | -0.185
SRP68 (UniProt Q9UHB9) | 0.028 | -0.062 | 0 | 0.018 | 0.125 | 0.063 | 0.091 | 0.064 | 0.075 | 0.078 | -0.077 | -0.487 (active) | 0.079 | 0.094 | -0.093 | -0.024 | 0.019 | 0.048 | 0.133 | -0.18
SNX1 (UniProt Q13596) | -0.014 | -0.001 | -0.001 | 0.042 | -0.025 | 0.002 | 0.083 | -0.014 | 0.054 | 0.037 | -0.135 | -0.113 | 0.096 | 0.037 | -0.096 | -0.107 | 0.003 | 0.079 | -0.029 | -0.605 (active)
TBC1D23 (UniProt Q9NUY8) | 0.029 | -0.038 | 0.005 | 0.005 | -0.071 | 0.035 | 0.034 | -0.074 | 0.006 | 0.041 | -0.228 | -0.261 | 0.008 | 0.049 | -0.05 | -0.069 | 0.025 | 0.042 | 0.043 | -0.651 (active)
STXBP5 (UniProt Q5T5C0) | -0.021 | -0.041 | -0.007 | -0.006 | -0.002 | -0.038 | 0.013 | -0.006 | 0.022 | -0.004 | -0.085 | -0.344 (active) | 0.021 | 0.151 | -0.019 | 0.046 | 0.033 | 0.007 | 0.015 | -0.006
SMARCE1 (UniProt Q969G3) | -0.025 | -0.058 | -0.003 | 0.074 | 0.121 | -0.123 | 0.085 | -0.522 | 0.028 | 0.042 | -0.006 | -0.125 | 0.087 | -0.033 | -0.071 | 0.053 | -0.036 | -0.222 | 0.058 | -0.045
SRSF11 (UniProt Q05519) | -0.029 | -0.058 | 0.009 | 0.032 | -0.022 | 0.007 | 0.087 | 0.053 | 0.059 | 0.023 | -0.088 | -0.311 (active) | 0.074 | 0.047 | -0.022 | -0.072 | 0.02 | 0.006 | -0.018 | 0.128
